Data reported in PubChem BioAssay AID2685 (National Center for Advancing Translational Sciences (NCATS), 2010).
Out of some 320,000 compounds screened, about 2,100 (0.66%) were called active. Roughly 53% stayed inconclusive and do not appear here. The sample holds actives, similar compounds and a random draw of the others, so the mix is not that of the screen. The call rests on the fitted dose curve; in most records, active means well fitted inhibition curve with a large enough effect in the signal ratio, with a control signal flat (not every such curve was filed as active); inconclusive means small, poorly fitted or top-dose-only effect, or effect the other way, or a change in a side signal; inactive means flat fitted curve, though single readings scatter; the % refers to the signal ratio.

assay: qHTS Assay for Lipid Storage Modulators in Drosophila S3 Cells; details: BODIPY lipid droplet fluorescence, 18-24 h, cells fed with added oleic acid; cell number change: measured here: cell count max response; series mostly up to 46.1 µM;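 on cell number change: cells counted by Cell Tracker Red CMTPX staining in the red channel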
Method in brief: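 Laser-scanning cytometry quantifies lipid droplet accumulation (500–530 nm total intensity; droplet/cell object ratio) in oleic acid-fed (400 uM added) Drosophila S3 cells treated with a concentration series. 20 uM Triacsin C defined 100% inhibition.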
Potency means the concentration at half of the fitted maximal effect.

Compound	Potency	cell number change	outcome
Cc1ccc(C)c(OCCOCCN2CCOCC2)c1	7.31 µM (active)	3.66%	–
COc1ccc(NC(=O)CSCc2cc(=O)n3c(C)csc3n2)cc1	inactive	4.18%	–
CN1CCCC(OC(=O)c2cccc(S(=O)(=O)N3CCCCCC3)c2)C1 (stereo unspecified)	inactive	5.11%	–
O=C(COC(=O)c1ccc([N+](=O)[O-])o1)Nc1nc2ccccc2s1	inactive	-3.3%	–
Cn1c(=O)c2c(nc(NCc3ccco3)n2CCc2ccccc2)n(C)c1=O	11.6 µM (active)	-22.9%	–
CCCCn1nnnc1SCC(=O)NCc1ccco1	23.1 µM (active)	0.128%	–
CCCCCC(=O)Nc1nc(C)c(-c2csc(Nc3ccc(Cl)cc3)n2)s1	inactive	-19%	–
Cn1cnnc1Sc1nc2c(c(=O)n(C)c(=O)n2C)n1Cc1ccccc1Cl	inactive	16.5%	–
C[C@@H](NC(=O)c1nc[nH]c1C(=O)NCC(=O)OC(C)(C)C)c1ccccc1	inactive	2.99%	–
N#C/C(=C/c1cccc([N+](=O)[O-])c1)c1nnc2n1CCCCC2	2.59 µM (active)	-13.7%	–
CC(Oc1ccc2c3c(c(=O)oc2c1)CCC3)C(=O)NCc1ccccn1 (stereo unspecified)	inactive	1.9%	–
C[C@H](NC(=O)c1nc[nH]c1C(=O)N[C@@H](Cc1ccccc1)C(=O)OC(C)(C)C)C(=O)OC(C)(C)C	inactive	1.8%	–
CCOC(=O)c1cccc(NC(=O)C(NS(=O)(=O)c2ccc3c(c2)CCN3C(C)=O)C(C)C)c1 (stereo unspecified)	inactive	9.06%	–
CCCCC(C)n1[nH]c(=O)cc1N (stereo unspecified)	25.9 µM (active)	-24.5%	–
COC(=O)c1c(N)sc(C(=O)N2CCOCC2)c1C	inactive	8.28%	–
CCCN(CC(=O)Nc1ccccc1OC)C(=O)Cc1ccccc1F	inactive	20.6%	–
O=C(CSc1nc2ccccc2o1)N1N=C(c2cccs2)CC1c1ccc(F)cc1 (stereo unspecified)	inactive	-17.4%	–
N#Cc1ccc(C[C@@H](NS(=O)(=O)c2ccc(C(=O)O)cc2)C(=O)O)cc1	inactive	17.7%	–
CCc1nc2ccc(C(=O)NCc3ccc(C)o3)cc2nc1CC	inactive	-3.07%	–
COc1ccc(C2(c3ccc(OC)cc3)NC(=O)N(CC(=O)N3CCOCC3)C2=O)cc1	0.231 µM (active)	8.58%	–
CN(C)N1C(=O)CC(C)(c2ccc([N+](=O)[O-])cc2)C1=O (stereo unspecified)	inactive	-4.15%	–
N/C(CCN1CCOCC1)=N/O	inactive	-8.53%	–

Compound	Potency	cell number change	outcome
O=C(Cc1ccccc1)NNC(=O)c1ccc(NC(=O)c2ccccc2)cc1	inactive	27.8%	–
O=C(Nc1cccc2ccccc12)c1onc2c1CCCC2	inactive	–	–
CS(=O)(=O)c1ncc(Cl)c(C(=O)Nc2ccc(OC(F)F)cc2)n1	18.4 µM (active)	-13.9%	–
Cc1cc(=O)oc2cc(OCc3ccc(C(=O)OCC(=O)NC4CCS(=O)(=O)C4)cc3)ccc12 (stereo unspecified)	inactive	8.28%	–
CCC(C)[C@H](NC(=O)NCc1cccc(OC)c1)C(=O)O (stereo partly specified)	6.51 µM (active)	1.61%	–
Cc1ccc(-n2ncc3c(SCc4ccccc4)ncnc32)cc1	inactive	8.14%	–
Cc1ccc(C(=O)N2C3=C(CCCC3)C(=O)NC23CCCCC3)cc1	inactive	3.44%	–
O=C(NCCNC(=O)c1ccccc1Br)c1ccccc1Br	inactive	13.7%	–
CSc1ccc(-c2nc(CSCC(=O)NCCCN3CCCC3=O)c(C)o2)cc1	1.84 µM (active)	–	–
COc1ccc(C2/C=C\CN(S(=O)(=O)/C=C/c3ccccc3)[C@H](Cc3ccccc3)C(=O)N2Cc2ccc(F)cc2)cc1 (stereo partly specified)	inactive	2.68%	–
Cc1cc(C(F)(F)F)n2ncc(C(=O)O)c2n1	14.6 µM (active)	–	–
O=C(/C=C/c1ccc(F)cc1)N1CCN(c2ncccn2)CC1	inactive	20.7%	–
Clc1ccc(C2=Nn3c(nnc3-c3cccnc3)SC2)s1	inactive	-22.1%	–
Cc1ccc(C2=NNC(C(O)C(O)C(O)C(O)CO)S2)cc1 (stereo unspecified)	23.1 µM (active)	-6.96%	–
CCOC(=O)N1CCN(C(=O)CSc2nc(=O)n3cc(C)ccc3n2)CC1	inactive	–	–
COC(=O)Cn1c(=O)cnc2ccccc21	16.4 µM (active)	11.6%	–
CCOC(=O)c1ccc(-c2ccc(/C=N/NC(=O)CN(c3ccccc3Br)S(C)(=O)=O)o2)cc1	9.2 µM (active)	-15.9%	–
COc1ccc(CCNC(=O)c2ccc(=O)[nH]c2)cc1OC	inactive	10.1%	–
Cc1ccc(Nc2nc(C(=O)N3CCC(C(=O)NCCN4CCOCC4)CC3)cs2)cc1	inactive	–	–
COc1cc(C2NC(=O)NC(C)=C2C(=O)OC(C)(C)C)ccc1OCC(N)=O (stereo unspecified)	inactive	1.52%	–
COc1ccccc1N1CCN(C(c2cccs2)c2nnnn2C2CCCC2)CC1 (stereo unspecified)	inactive	-7.64%	–
O=C(O)CCN=C1CCCc2ccccc2N1	inactive	-7.32%	–

Compound	Potency	cell number change	outcome
Cc1nc2ccc(NS(=O)(=O)c3ccc(F)cc3)cc2s1	inactive	20%	–
O=C(NCS(=O)(=O)c1ccccc1)c1ccccc1	23.1 µM (active)	0.335%	–
CN(C(=O)CSc1nc2ccccc2[nH]1)C1CCS(=O)(=O)C1 (stereo unspecified)	inactive	-2.26%	–
COc1ccc(S(=O)(=O)N2CCN(C(=O)C3CC3)CC2)cc1	inactive	0.403%	–
COC(=O)/C=C/C(=O)Nc1cccnc1	inactive	-5.59%	–
O=C(O)CSCc1nc2ccccc2[nH]1	inactive	–	–
COCCN(C(=O)C(=O)NC1CCCC1)C(C(=O)NC1CCCC1)c1ccccc1F (stereo unspecified)	inactive	6.8%	–
CCOc1ccc(CNC(=O)C(C)n2nc(C)c3c(C)n(-c4ccccc4)nc3c2=O)cc1 (stereo unspecified)	inactive	–	–
COc1ccc(-c2n[nH]c(=S)n2N)c(OC)c1	inactive	-28.8%	–
Cc1cccc(C)c1NC(=O)N1C2CCC1CC(O)(c1cccnc1)C2 (stereo unspecified)	inactive	9.99%	–
Cc1cccc(NS(=O)(=O)c2ccc(C(=O)N3CCC3)cc2)c1C	inactive	19.3%	–
C1CCCCCC(NCCN2CCNCC2)CCCCC1	inactive	2.58%	–
COc1cc(=O)[nH]c(SC(C)C(=O)Nc2nc3c(s2)CCCC3)n1 (stereo unspecified)	inactive	7.98%	–
NC(=O)C1CCN(CC(=O)Nc2ccccn2)CC1	inactive	–	–
COc1ccc(C2CC(c3ccc(Br)cc3)=NN2C(=O)CSC2=NCCS2)cc1 (stereo unspecified)	inactive	-2.75%	–
Clc1ccc(C2=CSC3=Nc4cccc5cccc(c45)N23)cc1	0.13 µM (active)	-10.2%	–
COc1ccc(Cl)cc1NS(=O)(=O)c1cccc(C(=O)NCC(c2ccco2)N(C)C)c1 (stereo unspecified)	–	–	inactive [at 0.369 µM]
CC1CCN(c2ccccc2NC(=O)c2ccc([N+](=O)[O-])o2)CC1	inactive	8.97%	–
CNNC(=S)NC1CC2CC1C1C=CCC21 (stereo unspecified)	inactive	17.5%	–
O=C(O)c1cccc(Oc2ccccc2[N+](=O)[O-])c1	inactive	-2.25%	–
COCCCNC(=O)c1cccs1	inactive	12.5%	–
CCOC(CCn1c(SCC(=O)NC2CCCC2)nc2ccccc2c1=O)OCC	inactive	7.57%	–

Compound	Potency	cell number change	outcome
O=c1cc(N2CCCCCC2)[nH]c(=O)n1-c1ccc(Cl)cc1	inactive	-2.94%	–
CC(C)(C)NC(=O)CN(C(=O)CCN1CCCc2ccccc21)C(C)(C)C	14.6 µM (active)	–	–
O=C(Nc1ccccc1)c1cccc(N2C(=O)C3C4C=CC(C5CC45)C3C2=O)c1 (stereo unspecified)	16.4 µM (active)	-4.48%	–
COC(=O)c1ccc(-c2c(-c3ccccc3)ncc3cc(F)ccc23)cc1	inactive	-9.19%	–
COc1ccc(OCCn2ccnc2)cc1	inactive	-2.55%	–
COc1ccc(CC(=O)NCC2COc3ccccc3O2)cc1 (stereo unspecified)	inactive	0.718%	–
c1ccc(Cc2nnc3sc(-c4ccccn4)nn23)cc1	inactive	–	–
CCOc1ccc(OCC)c(S(=O)(=O)NCc2ccccn2)c1	inactive	-15.9%	–
CCCN(c1ccccc1C(=O)O)S(=O)(=O)c1ccc2c(c1)n(C)c(=O)n2C	inactive	4.38%	–
Cn1c(N2CCOCC2)c(/C=N/OC(=O)c2cccnc2Cl)c2ccccc21	inactive	–	–
Cc1ccc(NC(=O)CS(=O)CC(=O)N(CC(=O)NC(C)(C)C)c2cccc(C)c2C)cc1 (stereo unspecified)	inactive	1.3%	–
CCCC(=O)NC(=S)Nc1ccc(C(C)=O)cc1	inactive	-4.91%	–
CSc1ccccc1NC(=O)CN(Cc1ccccc1)S(C)(=O)=O	inactive	–	–
COc1cccc2oc3ccc(C#Cc4ccccn4)cc3c(=O)c12	0.731 µM (active)	-5.09%	–
O=S(=O)(c1ccccc1)c1nc(-c2ccccc2)oc1N1CCCC1	inactive	–	–
COC(=O)CSc1nnc(CNS(=O)(=O)c2ccc(Cl)cc2)n1C	20.6 µM (active)	-22.7%	–
Cn1cc(S(=O)(=O)N2CCOCC2)cc1C(=O)Nc1ccc(Cl)cc1	inactive	5.48%	–
CCOc1ccc(C(=O)OCC(=O)N2CC(C)OC(C)C2)cc1OCC (stereo unspecified)	inactive	-6.35%	–
O=S(=O)(c1ccc2ccccc2c1)N1CCCCCC1	inactive	0.283%	–
